Active and inactive are the calls of the source. The calls were made as follows: active = hit-call score of the fitted dose curve at least 0.9, where 1 is the maximum; inactive = score below 0.9.
What was measured:
[1] = ATG_CRE_CIS: Attagene CIS-FACTORIAL HepG2 Assay for human cAMP Responsive Element (CRE) binding protein 3 (AID 2282926); details: HepG2 CRE cis-reporter, Attagene multiplexed mRNA; actives raise or lower the signal
In short: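 Multiplexed transcription-unit reporters transfected into HepG2; 24 h dosing; RT-PCR/capillary electrophoresis fluorescence read-out; bidirectional fit vs DMSO.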

[2] = target: CCAAT/enhancer-binding protein beta (Homo sapiens) (UniProt P17676); assay: ATG_C_EBP_CIS: Attagene CIS-FACTORIAL HepG2 Assay for human CCAAT/Enhancer Binding Protein (C/EBP) beta (AID 2282927); details: HepG2 Attagene cis-factorial transcription factor reporter; actives raise or lower the signal
In short: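 Following a 24 h incubation with test chemical, transfected HepG2 cells yielded RNA whose reporter transcripts were quantified by RT-PCR and fluorescent capillary electrophoresis, with DMSO serving as baseline for bidirectional fitting.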

[3] = ATG_DR4_LXR_CIS: Attagene CIS-FACTORIAL HepG2 Assay for human Liver X Receptor (LXR), DR4 submotif (AID 2282929); details: HepG2 Attagene DR4 cis-reporter, mRNA transcription; actives raise or lower the signal
In short: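 Fluorescence intensity of labelled reporter cDNA fragments, separated by capillary electrophoresis, gives the signal. HepG2 cells bearing cis-regulated reporter constructs were treated 24 h; activity fitted bidirectionally relative to DMSO negative control.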

[4] = ATG_AP_2_CIS: Attagene CIS-FACTORIAL HepG2 Assay for human Activator Protein 2 (AP-2) (AID 2282932); details: HepG2 AP-2 cis-reporter, Attagene transcription factor profiling; actives raise or lower the signal
In short: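 HepG2 cells were transiently transfected with multiple cis-promoter reporter transcription units and dosed for 24 h. Reporter mRNA was measured by RT-PCR with capillary electrophoresis fluorescence; bidirectional fits relative to DMSO baseline.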

[5] = ATG_BRE_CIS: Attagene CIS-FACTORIAL HepG2 Assay for human Bone Morphogenetic Protein (BMP) Response Element (BRE) (AID 2282933); details: HepG2 BMP response element reporter, Attagene transcription factor profiling; actives raise or lower the signal
In short: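 Fluorescence-labelled reporter cDNA fragments, separated by capillary electrophoresis, gave the signal for this component of a 52-readout multiplex. HepG2 cells were transfected, exposed to chemicals for 24 h, and compared with DMSO using bidirectional fitting.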

[6] = target: Retinoic acid receptor alpha (Homo sapiens) (UniProt P10276); assay: ATG_DR5_RAR_CIS: Attagene CIS-FACTORIAL HepG2 Assay for human Retinoic Acid Receptor Alpha (RARE), DR5 submotif (AID 2282934); details: HepG2 Attagene cis-factorial RARE DR5 reporter, mRNA; actives raise or lower the signal
In short: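 Endpoint fitted in both directions relative to DMSO as negative control. It reflects DR5 cis-element reporter mRNA induction in transiently transfected HepG2 cells, measured 24 h after dosing through RT-PCR and fluorescent capillary electrophoresis.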

[7] = target: Transcription factor E2F1 (Homo sapiens) (UniProt Q01094); assay: ATG_E2F_CIS: Attagene CIS-FACTORIAL HepG2 Assay for human E2F Transcription Factor 1 (AID 2282935); details: HepG2 Attagene cis-reporter, E2F reporter RNA transcripts; actives raise or lower the signal
In short: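 HepG2 cells transiently transfected with multiplexed cis-element reporter units, dosed for 24 h. Reporter mRNA measured by RT-PCR, 6-FAM primer-extension labeling, HpaI digestion and capillary electrophoresis; bidirectional fit versus DMSO baseline.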

[8] = ATG_E_Box_CIS: Attagene CIS-FACTORIAL HepG2 Assay for human Enhancer Box (E-box) (AID 2282936); details: HepG2 E-box cis-reporter transcription, actives raise or lower the signal
In short: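 HepG2 cells transiently transfected with multiplexed cis-element reporter units sensing endogenous transcription factor activity; 24 h compound exposure. Reporter mRNA measured by RT-PCR, 6-FAM primer extension, HpaI digestion and capillary electrophoresis; bidirectional fit versus DMSO.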

[9] = ATG_M_61_CIS: Attagene CIS-FACTORIAL HepG2 Assay for M61 Transcription Factor (Internal Marker) (AID 2282937); details: HepG2 Attagene CIS-FACTORIAL M61 internal marker reporter; actives raise or lower the signal
In short: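 Endogenous transcription factor activity in HepG2 is read through transiently transfected cis-element reporter units. After 24 h dosing, RNA undergoes reverse transcription, PCR and primer extension with 6-FAM before capillary electrophoresis; DMSO-referenced bidirectional fit.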

[10] = ATG_EGR_CIS: Attagene CIS-FACTORIAL HepG2 Assay for human Early Growth Response 1 (EGR1) (AID 2282938); details: HepG2 Attagene CIS-FACTORIAL EGR reporter mRNA; actives raise or lower the signal
In short: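 Activity is taken as induction or loss of reporter mRNA versus DMSO, fitted bidirectionally. Transcripts from cis-regulated reporter units in transiently transfected HepG2 were measured after 24 h by RT-PCR with capillary electrophoresis.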

[11] = ATG_M_19_CIS: Attagene CIS-FACTORIAL HepG2 Assay for M19 Transcription Factor (Internal Marker) (AID 2282939); details: HepG2 Attagene CIS-FACTORIAL M19 internal marker reporter; actives raise or lower the signal
In short: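 HepG2, MRTU transient transfection, 24 h dosing. Total RNA → RT-PCR → 6-FAM primer extension → HpaI digest → CE fluorescence. Bidirectional curve fit, DMSO negative control.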

[12] = ATG_Ets_CIS: Attagene CIS-FACTORIAL HepG2 Assay for human Erythroblast Transformation Specific (ETS) (AID 2282941); details: HepG2 ETS cis-reporter transcription, actives raise or lower the signal
In short: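 HepG2 cells transfected with multiple cis-regulated reporter units measuring endogenous ETS-driven transcription, 24 h after dosing. Reporter mRNA quantified by RT-PCR with capillary electrophoresis; bidirectional fit relative to DMSO.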

[13] = target: Hepatocyte nuclear factor 3-beta (Homo sapiens) (UniProt Q9Y261); assay: ATG_FoxA2_CIS: Attagene CIS-FACTORIAL HepG2 Assay for human Forkhead box A2 (FOXA2) (AID 2282942); details: HepG2 cis-reporter transcription factor activity, 24 h; actives raise or lower the signal
In short: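 Reporter transcript induction is measured by fluorescence after capillary electrophoresis of RT-PCR products from HepG2 cells exposed 24 h. Cis-regulated reporter units report endogenous factor activity; curves fitted both directions against DMSO.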

[14] = ATG_FoxO_CIS: Attagene CIS-FACTORIAL HepG2 Assay for human Forkhead box O (FoxO) (AID 2282943); details: HepG2 Attagene cis-reporter, FoxO element, mRNA; actives raise or lower the signal
In short: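 Values reflect reporter mRNA induction or loss in HepG2 cells 24 h post-dosing, fitted bidirectionally with DMSO as negative control and baseline. Detection used RT-PCR and fluorescence capillary electrophoresis.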

[15] = ATG_GATA_CIS: Attagene CIS-FACTORIAL HepG2 Assay for human GATA Binding Protein (AID 2282944); details: HepG2 GATA cis-element reporter, Attagene multiplex mRNA; actives raise or lower the signal
In short: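 Cells: HepG2, transiently transfected with cis-regulated reporter transcription units. Exposure: 24 h. Detection: RT-PCR plus capillary electrophoresis of FAM-labeled fragments. Analysis: bidirectional, DMSO as baseline.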

[16] = target: Aryl hydrocarbon receptor (Homo sapiens) (UniProt P35869); assay: ATG_Ahr_CIS: Attagene CIS-FACTORIAL HepG2 Assay for human Aryl Hydrocarbon Receptor (Ahr) (AID 2282930); details: HepG2 AhR cis-factorial reporter transcription; actives raise or lower the signal
In short: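 Values derive from bidirectional fitting against DMSO negative control. Underlying signal: cis-element reporter mRNA in transiently transfected HepG2, harvested 24 h post-dose and measured by RT-PCR plus capillary electrophoresis.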

[17] = ATG_AP_1_CIS: Attagene CIS-FACTORIAL HepG2 Assay for human Activator Protein 1 (AP-1) (AID 2282931); details: HepG2 Attagene cis-factorial AP-1 reporter mRNA; actives raise or lower the signal
In short: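 Multiplexed HepG2 reporter assay, 24 h dosing. mRNA induction detected by RT-PCR plus capillary electrophoresis. Activity fitted in both directions against DMSO.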

[18] = ATG_GLI_CIS: Attagene CIS-FACTORIAL HepG2 Assay for human Zinc Finger Protein GLI1 (AID 2282945); details: HepG2, Attagene cis-factorial reporter mRNA, GLI element; actives raise or lower the signal
In short: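 HepG2 cells transiently transfected with cis-promoter multiplexed reporter units report endogenous transcription factor activity. After 24 h chemical exposure, reporter mRNA was quantified by RT-PCR, 6-FAM labelling, HpaI digestion and capillary electrophoresis, with bidirectional fitting against DMSO.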

[19] = ATG_ERE_CIS: Attagene CIS-FACTORIAL HepG2 Assay for Estrogen Response Element (ERE) (AID 2282940); details: HepG2 ERE cis-reporter, Attagene RNA transcript; actives raise or lower the signal
In short: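 After a 24 h chemical treatment, RNA from reporter-transfected HepG2 cells is reverse-transcribed, PCR-amplified and fluorescently labelled. Fragments separated by capillary electrophoresis give reporter signal; DMSO serves as negative control.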

Chain of Aryl hydrocarbon receptor (Homo sapiens) (P35869 whole entry, looked up): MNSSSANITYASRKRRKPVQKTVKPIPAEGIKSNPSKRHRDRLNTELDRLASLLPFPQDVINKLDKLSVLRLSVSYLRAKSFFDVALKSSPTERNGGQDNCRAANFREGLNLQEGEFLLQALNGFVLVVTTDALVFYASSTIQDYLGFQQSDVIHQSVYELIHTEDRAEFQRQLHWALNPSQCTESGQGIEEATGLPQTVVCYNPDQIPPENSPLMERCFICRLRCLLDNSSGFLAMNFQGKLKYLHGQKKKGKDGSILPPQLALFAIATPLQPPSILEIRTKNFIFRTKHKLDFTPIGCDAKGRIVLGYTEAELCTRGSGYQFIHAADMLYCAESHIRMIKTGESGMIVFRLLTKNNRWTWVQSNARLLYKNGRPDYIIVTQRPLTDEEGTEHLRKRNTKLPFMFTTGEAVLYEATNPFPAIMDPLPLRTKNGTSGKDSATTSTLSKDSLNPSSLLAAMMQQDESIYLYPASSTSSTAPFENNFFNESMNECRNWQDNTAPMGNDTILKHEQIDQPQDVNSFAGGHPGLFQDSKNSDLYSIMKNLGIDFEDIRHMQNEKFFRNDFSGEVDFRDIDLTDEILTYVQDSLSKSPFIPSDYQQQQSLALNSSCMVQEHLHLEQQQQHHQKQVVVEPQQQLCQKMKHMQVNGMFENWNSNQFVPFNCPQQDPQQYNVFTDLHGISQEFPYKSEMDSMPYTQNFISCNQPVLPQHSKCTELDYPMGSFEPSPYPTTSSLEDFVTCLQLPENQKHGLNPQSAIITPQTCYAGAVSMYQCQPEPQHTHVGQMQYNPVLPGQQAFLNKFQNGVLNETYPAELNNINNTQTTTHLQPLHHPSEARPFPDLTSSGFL
Chain of CCAAT/enhancer-binding protein beta (Homo sapiens) (P17676 whole entry, looked up): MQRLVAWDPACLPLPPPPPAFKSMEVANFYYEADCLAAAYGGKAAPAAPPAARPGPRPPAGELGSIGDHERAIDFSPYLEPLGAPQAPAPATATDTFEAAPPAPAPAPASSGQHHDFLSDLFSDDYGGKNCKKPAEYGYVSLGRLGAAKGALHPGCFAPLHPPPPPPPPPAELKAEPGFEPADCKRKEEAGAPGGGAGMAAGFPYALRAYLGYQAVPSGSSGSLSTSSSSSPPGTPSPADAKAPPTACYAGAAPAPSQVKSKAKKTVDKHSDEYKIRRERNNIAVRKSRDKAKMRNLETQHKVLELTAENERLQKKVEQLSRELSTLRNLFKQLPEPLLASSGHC
Chain of Transcription factor E2F1 (Homo sapiens) (Q01094 whole entry, looked up): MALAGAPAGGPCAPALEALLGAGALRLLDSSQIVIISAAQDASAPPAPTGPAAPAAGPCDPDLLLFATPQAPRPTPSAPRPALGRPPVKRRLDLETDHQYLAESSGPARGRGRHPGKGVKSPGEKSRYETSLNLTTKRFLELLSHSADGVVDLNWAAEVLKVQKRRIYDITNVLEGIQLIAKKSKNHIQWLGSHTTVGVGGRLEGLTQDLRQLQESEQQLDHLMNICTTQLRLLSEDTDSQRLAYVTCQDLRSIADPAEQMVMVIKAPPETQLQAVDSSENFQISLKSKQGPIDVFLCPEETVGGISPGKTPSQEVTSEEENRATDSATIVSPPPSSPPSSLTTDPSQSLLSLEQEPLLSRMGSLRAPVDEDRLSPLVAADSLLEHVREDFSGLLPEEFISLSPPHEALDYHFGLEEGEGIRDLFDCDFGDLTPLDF
Chain of Hepatocyte nuclear factor 3-beta (Homo sapiens) (Q9Y261 whole entry, looked up): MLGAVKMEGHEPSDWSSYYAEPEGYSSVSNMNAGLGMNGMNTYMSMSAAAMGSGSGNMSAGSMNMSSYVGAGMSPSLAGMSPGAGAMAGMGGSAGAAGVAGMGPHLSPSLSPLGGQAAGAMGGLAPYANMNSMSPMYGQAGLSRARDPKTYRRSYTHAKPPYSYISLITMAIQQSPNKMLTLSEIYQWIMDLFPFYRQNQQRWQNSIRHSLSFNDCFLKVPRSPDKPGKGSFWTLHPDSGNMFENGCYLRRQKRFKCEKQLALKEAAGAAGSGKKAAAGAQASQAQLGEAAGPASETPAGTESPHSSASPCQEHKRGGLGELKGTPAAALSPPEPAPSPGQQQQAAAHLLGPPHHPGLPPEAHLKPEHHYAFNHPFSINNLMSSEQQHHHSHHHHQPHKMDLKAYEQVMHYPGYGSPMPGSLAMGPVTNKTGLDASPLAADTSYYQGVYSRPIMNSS
Chain of Retinoic acid receptor alpha (Homo sapiens) (P10276 whole entry, looked up): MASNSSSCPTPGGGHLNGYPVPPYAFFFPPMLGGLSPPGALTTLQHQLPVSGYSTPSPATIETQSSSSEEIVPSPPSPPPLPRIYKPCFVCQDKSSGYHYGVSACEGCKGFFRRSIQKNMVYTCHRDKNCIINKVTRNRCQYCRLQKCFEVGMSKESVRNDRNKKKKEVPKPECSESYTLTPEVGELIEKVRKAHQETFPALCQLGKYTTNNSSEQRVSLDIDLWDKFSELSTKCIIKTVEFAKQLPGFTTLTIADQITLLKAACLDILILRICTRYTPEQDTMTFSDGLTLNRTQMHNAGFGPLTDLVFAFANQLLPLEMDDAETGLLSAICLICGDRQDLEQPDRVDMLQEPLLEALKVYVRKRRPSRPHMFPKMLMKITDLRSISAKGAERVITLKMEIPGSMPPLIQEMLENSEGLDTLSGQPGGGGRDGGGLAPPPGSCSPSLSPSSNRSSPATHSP

Row | Structure (SMILES) | outcome [1] | outcome [2] | outcome [3] | outcome [4] | outcome [5] | outcome [6] | outcome [7] | outcome [8] | outcome [9] | outcome [10] | outcome [11] | outcome [12] | outcome [13] | outcome [14] | outcome [15] | outcome [16] | outcome [17] | AC50 [16] | outcome [18] | outcome [19]
1 | CC(C)c1ccccc1O | inactive | inactive | inactive | inactive | inactive | inactive | inactive | inactive | inactive | inactive | inactive | inactive | inactive | inactive | inactive |  |  |  |  | 
2 | COCCOC(=O)c1ccccc1C(=O)OCCOC | inactive | inactive | inactive | inactive | inactive | inactive | inactive | inactive | inactive | inactive | inactive | inactive |  |  | inactive | inactive |  |  |  | 
3 | COc1ccc(N)c([N+](=O)[O-])c1 | inactive | inactive | inactive | inactive | inactive | inactive | inactive | inactive | inactive | inactive | inactive | inactive | inactive | inactive | inactive | inactive | inactive |  |  | 
4 | N#Cc1cscn1 | inactive | inactive | inactive | inactive | inactive | inactive | inactive | inactive | inactive | inactive | inactive | inactive | inactive | inactive | inactive |  | inactive | 34.7 µM (active) | inactive | 
5 | COc1ccc(CCC(C)=O)cc1 | inactive | inactive | inactive | inactive | inactive | inactive | inactive |  | inactive | inactive | inactive | inactive | inactive | inactive | inactive | inactive | inactive |  | inactive | 
6 | CCC(=O)OCCOc1ccccc1 | inactive | inactive | inactive | inactive | inactive | inactive | inactive |  | inactive | inactive | inactive | inactive | inactive | inactive | inactive | inactive | inactive |  | inactive | inactive
7 | CC(Oc1cc(Cl)ccc1Cl)C(=O)O (configuration not stated) | inactive | inactive | inactive | inactive | inactive | inactive | inactive | inactive | inactive | inactive | inactive | inactive | inactive | inactive | inactive | inactive | inactive |  | inactive | 
